Experiment [1] in a line: Viability qHTS for spleen associated tyrosine kinase inhibitor (SYKi) naive MV4-11 cells (AID 1963823). Note: nearly all actives have a fitted effect of over 40% in size. In outline:
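Compounds were dispensed acoustically onto plates, MV4-11 cells (SYKi-naive) added at 500 per well, and plates incubated 72 hr at 37 C. CellTiter-Glo was added and luminescence measured after 10 min.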
(In qHTS, concentration-response curves come from the screen itself.)

A short description of experiment [2]: Viability qHTS for spleen associated tyrosine kinase inhibitor (SYKi) drug resistant MV4-11 cells (AID 1963824). Note: nearly all actives have a fitted effect of over 35% in size. In outline:
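SYK inhibitor-resistant MV4-11 AML cells, 500 per well, added to predispensed compounds and incubated 72 hr at 37 C, 5% CO2. Viability measured by CellTiter-Glo luminescence after 10 min at room temperature.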

Records with an inconclusive call do not appear. Active and inactive are the calls of the source. Calls come from the whole dose curve; as a rule, active = well fitted cell-killing curve with a large enough effect; inconclusive = small, poorly fitted or top-dose-only effect, or effect the other way; inactive = no such curve, though single readings can be large or run the other way.
Potency is the fitted concentration of half-maximal effect.

For the compound `CC1OC(OC2C(OC3C(O[C@H]4CC[C@@]5(C)C(CC[C@]6(C)C5CC=C5C7CC(C)(C)CC(O)[C@]7(C)CC[C@]56C)C4(C)C)OC(C(=O)O)C(O)C3O)OCC(O)C2O)C(O)C(O)C1O` (stereo partly specified), the viability (% of control) in experiment [1] is 90.6% [at 9.25 µM] (inactive). Besides, the viability, % of control in experiment [2] is 94.4% [at 9.25 µM] (inactive).
As for `Cc1c(C(=O)O)c(O)cc2c1C(=O)c1c(O)c([C@@H]3O[C@H](CO)[C@@H](O)[C@H](O)[C@H]3O)c(O)c(O)c1C2=O`, the Potency entry in experiment [1] and in experiment [2] was “inactive” each time.
On to `CC(/C=C/C=C(\C)C(=O)O[C@@H]1O[C@H](CO[C@@H]2O[C@H](CO)[C@@H](O)[C@H](O)[C@H]2O)[C@@H](O)[C@H](O)[C@H]1O)=C\C=C\C=C(C)\C=C\C=C(/C)C(=O)O[C@@H]1C[C@](O)(C(=O)O)C[C@@H](O)[C@H]1OC(=O)/C=C/c1ccc(O)c(O)c1`, for which the viability (% of control) in experiment [1] is 78.4% [at 9.25 µM] (inactive). Moreover, the viability, % of control in experiment [2] was 91.1% [at 9.25 µM] (inactive).
As for `Cc1cc(CNC(=O)c2cc(C(=O)NCc3ccc(F)c(C)c3)ncn2)ccc1F`, the Potency entry in experiment [1] and in experiment [2] was “inactive” throughout.
With `CCC/C=C/c1cc2c(C=O)c(O)c(CC=C(C)C)cc2o1`, the Potency is 14.6 µM (active) in experiment [1] and 16.4 µM (active) in experiment [2].
In the case of `C[C@@H]1O[C@@H](OC[C@H]2O[C@@H](OCc3ccccc3)[C@H](O)[C@@H](O)[C@@H]2O)[C@H](O)[C@H](O)[C@H]1O`, the Potency result in experiment [1] and in experiment [2] was “inactive” in each case.
With `O=C(O)c1cccc(C(=O)CCC2OC(n3cnc4c(=O)[nH]cnc43)C(O)C2O)c1` (stereo unspecified), the Potency result in experiment [1] and in experiment [2] was “inactive” in each case.
Regarding `O=C(/C=C/c1ccc(O)cc1)c1ccc(O)cc1O`, the Potency in experiment [1] was 18.6 µM (active); in experiment [2], 11.8 µM (active).

These data come from PubChem BioAssay (NCATS).
